IL-2 act: qHTS of IL-2 Activators. activation, % (series mostly up to about 46 µM). 0.065% of 360,000 active. IL-2 activation reporter assay, cell-based qHTS; stimulated with anti-CD3/CD4/CD28 beads; in transgenic mouse T cells; in the data active means activation above about 50%; inconclusive means mostly about 30% to 49%; further: 0% is about no effect
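Readout: EGFP and DsRed signals by fluorescent plate cytometry. Unstimulated transgenic mouse T cells received compound 60 min before antibody-bead stimulation, then incubated 18 h at 37 degrees C.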
BRCA1 expr up: qHTS Assay to Identify Small Molecule Activators of BRCA1 Expression; MCF7-BRCA1-FFLuc reporter, luminescence, 48 h; response scale: scaled: vehicle 0%, 10 µM genistein 100%; Potency, µM (doses to about 46.1 µM), inactives show at the top dose activation, hits mostly activators; 1.1% of 380,000 active; AID 624202, 2012; further: potency means the concentration at half of the fitted maximal effect; nearly all actives have a fitted effect of over 80% in size
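Luminescence from a BRCA1-driven firefly luciferase in MCF7 cells was read after 48 h compound exposure at 37 C. Data normalized against DMSO and a 10microM genistein activation control, then curve-fitted across the titration.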
TCR activator: Activators of T cell receptors: qHTS campaign | primary human leukocytes, anti-CD3, IL-2 HTRF, 48 h | 330,000 tested, under 10 active | Potency, µM (series often up to 9.22 µM), for the others: top-dose activation of IL-2 secretion, actives largely listed as activators; further: % of control where 0% means no effect
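Using a-CD3 beads without co-stimulation, primary human leukocytes were exposed to compounds for 48 hr. An HTRF IL-2 kit measured the cytokine, with europium-to-d2 energy transfer producing emission at 665nm upon 320nm excitation.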
p53 reactivation: qHTS assay for re-activators of p53 using a Luc reporter; H1299 p53-A138V BP100-luciferase reporter, luminescence, 24 h; AID 504706, 2011; 0.063% of 320,000 active; Potency, µM (highest dose often 92.2 µM), for the others: top-dose activity change, positive = activation, most hits filed as activators; further: potency means the concentration at half of the fitted maximal effect; % of control where 0% means no effect; nearly all actives have a fitted effect of over 45% in size
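H1299 (p53-null), stable ts p53-A138V + BP100-Luc; 1000 cells/well, Opti-MEM/10% FBS; cpd 4 pt, 1:5; 24 h, 37 deg C, 5% CO2; detection reagent 10 min RT; luminescence.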
Mito fusion yeast: qHTS Assay for Small Molecule Inhibitors of Mitochondrial Division or Activators of Mitochondrial Fusion | S. cerevisiae fusion-defective mutant growth rescue, CellTiterGlo 48 h | 0.23% of 320,000 active | Potency, µM (highest dose often 46.1 µM), for inactives: top-dose growth rescue (activation), hits mostly activators | AID 485298, 2010; further: potency means the concentration at half of the fitted maximal effect; % of control where 0% means no effect; nearly all actives have a fitted effect of over 45% in size
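Read-out: ATP-based luminescence (CellTiterGlo, 10 min ambient) reporting growth of fusion-defective ts yeast after 48 hours at 37C on glycerol/ethanol YPEG medium in the presence of compound.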
Starred values were filed as active, the others as inactive; u = inconclusive; x = not tested or not shown; [ ] = another dose, or the depositor's remark. An excerpt weighted towards active compounds, which were near 1.3% of everything screened. Unless noted, the call rests on the fitted dose curve; in most records, active means well fitted curve in the direction sought with a large enough effect; inconclusive means small, poorly fitted or top-dose-only effect, or another doubt; inactive means no such curve, though single readings can be large; an effect the other way counts as inactive or inconclusive.

SMILES	IL-2 act	BRCA1 expr up	TCR activator	p53 reactivation	Mito fusion yeast
COc1cccc(C(=O)Nc2ccccc2)c1	2	u	x	u	-3%
CCCCCCCCCOC(=O)CNc1nc(C#N)nc(NCC(=O)OCCCCCCCCC)n1	x	2%	x	x	x
Cc1ccccc1S(=O)(=O)Nc1nc2ccccc2nc1N1CCc2ccccc2C1	2	-36%	1%[46.1 µM]	28µM*	1%
Cc1csc(NC(=O)CSc2nnc(-c3ccoc3C)o2)n1	-1	10µM*	1%	u	28%
c1ccc(CCn2nnc3ccccc32)cc1	-1	13µM*	8%	12%	-7%
N#C/C(=C\c1ccc(OCc2ccc(Br)cc2)cc1)C(=O)Nc1cccc(C(=O)O)c1	0	7.1µM*	2%	u	8%
Clc1ccc(-c2nn3c(-c4cc(-c5ccccc5)n[nH]4)nnc3s2)cc1	x	-6%	x	x	x
O=C(COc1ccc(Cl)cc1Cl)Nc1cccc(-c2ccc(N3CCOCC3)nn2)c1	-1	1.4µM*	-3%	10%	7%
CC(Sc1ncnc2sc(-c3ccccc3)cc12)C(N)=O (stereo not given)	-5	10µM*	3%	-7%	-2%
CCc1sc(C(=O)Nc2ccc3nc(C)sc3c2)cc1C	0	3.2µM*	4%	9%	x
CCOc1ccc(-c2nnc(-c3cccs3)o2)cc1	2	-4%	4%	22%	-2%
CCOc1cc(/C=N/NC(=O)Nc2ccccc2)ccc1O	4	11µM*	7%	11%	-5%
Cc1nn(-c2ccccn2)c2c1-c1nc(N)sc1CC2	x	-7%	x	x	x
COc1ccc(/C=C/c2cnc3ccccc3n2)cc1OC	x	-27%	x	x	x
Cc1c(/C=C/C(=O)c2ccc(C(C)C)cc2)cnn1C	-5	11µM*	-5%	-8%	-1%
COc1ccc(Nc2ncnc3sccc23)cc1	-1	7.1µM*	1%	u	1%
Cc1ccc(NC(=O)CCn2nnc3ccccc32)cc1	0	11µM*	4%	3%	-3%
CC1CCCC(C)N1C(=O)CSc1nnc(C2CCCCC2)o1 (stereo not given)	-3	40%	-2%	u	6.3µM*
CC(=O)NC(Cc1ccc([N+](=O)[O-])cc1)C(=O)NCC(N)C(=O)c1ccccc1 (stereo not given)	x	-41%	x	x	x
O=C(NC(=O)c1ccc(F)cc1F)Nc1ccc(Cl)cc1	-1	2.8µM*	-1%	5%	-3%
COC(=O)c1c(-c2ccccc2)csc1N1C(=O)Nc2ccccc2N1O	3	7.9µM*	5%	3%	2%
COc1cccc2nccc(/C=C/c3ccc(N(C)C)cc3)c12	x	-27%	x	x	x
COc1ccc(CCNC(=O)CCCn2c(=O)c3ccccc3n(Cc3ccccc3)c2=O)cc1OC	x	-17%	x	x	x
CCCN1C(=O)c2ccccc2NC1c1ccc(OC)c(COc2cccc(C)c2C)c1 (stereo not given)	x	-44%	x	x	x
O=[N+]([O-])c1ccc(/C=N/Nc2ccccn2)cc1	-2	1.4µM*	8%	18%	-10%
SMILES	IL-2 act	BRCA1 expr up	TCR activator	p53 reactivation	Mito fusion yeast
O=C1NN(c2ccc(Cl)cc2)C(=O)/C1=C\c1ccc(-c2cccc(C(=O)O)c2)o1	1	8.9µM*	-4%	9%	-6%
CCc1ccc(NC2=NCC(c3ccccc3)S2)cc1 (stereo not given)	-4	11µM*	5%	8%	10%
O=C(Nc1ccccc1Cl)C1(c2ccccc2)CC1(Cl)Cl (stereo not given)	0	-32%	2%[46.1 µM]	-1%	14%
CCCc1nc(-c2ccc(-c3ccc(F)cc3)cc2)no1	-2	4µM*	6%	20%	-9%
CCCN1CNc2c(c(=O)[nH]c(=S)n2CCc2cccc(C)c2C)C1	x	-18%	x	x	x
C[C@@H](NCCCc1cccc(C(F)(F)F)c1)c1cccc2ccccc12	x	-68%	x	x	x
O=C(COc1ccc(F)cc1)OCc1cc(=O)n2nc(C3CC3)sc2n1	x	7%	x	x	x
Nc1nc2sc3c(c2c(=O)s1)CCCC3	-2	11µM*	-2%	17%	-9%
COc1ccc(NC(=O)Nc2ccccn2)cc1OC	-1	13µM*	-2%	12%	-1%
CCCS(=O)(=O)c1ncc(Cl)c(C(=O)Nc2sc3c(c2C(=O)NCC)CCCC3)n1	x	0%	x	x	x
Nc1ccc(N2CCN(c3ccc(F)cc3)CC2)cc1	0	12%	4%	7%	-3%
Cc1ccc(/C=C2/NC(=O)N(c3ccccc3)C2=O)o1	-3	7.9µM*	4%	14%	1%
COc1ccccc1-c1nc(COc2ccc(Cl)cc2Cl)no1	3	4.5µM*	-5%	25%	-1%
COC1C(CO)OC(n2c3c(Cl)cccc3c3c4c(c5c6cccc(Cl)c6[nH]c5c32)C(=O)NC4=O)C(O)C1O (stereo not given)	62*	-82%	-31%	x	x
Nc1nc2c(C(=O)N3CCOCC3)nnn2c2ccccc12	-1	2.8µM*	3%	1%	-1%
Cc1cccc(OCCC(=O)NO)c1	x	-4%	x	x	x
CCOC(=O)c1ccc(S(=O)(=O)N2CCN(c3nc(-c4cccs4)nc4ccccc34)CC2)cc1	x	2%	x	x	x
CCOC(=O)c1cn2nc(SCc3ccccc3)nc2nc1C	3	11µM*	x	x	-2%
CCOc1ccc(-c2oc3cc(Cl)ccc3c(=O)c2O)cc1OC	x	-26%	x	x	x
O=C(NCCc1nc2ccccc2n1CCOc1ccc2ccccc2c1)C1CCCCC1	x	-15%	x	x	x
COc1cccc(OCc2cc(C(=O)N(C)CCC3CCCCO3)no2)c1 (stereo not given)	-4	44%	3%	-9%	3%
Cc1ccccc1-c1noc(-c2ccc(N3CCN(C)CC3)c([N+](=O)[O-])c2)n1	x	0%	x	x	x
CN(C)c1ccc(/C=C/c2cc[n+](C)c3ccc4ccccc4c23)cc1	x	-2%	x	x	x
Cc1cc(NC(=O)c2ccccc2)ncc1NC(=O)c1cccs1	0	7.9µM*	6%	-3%	-3%
CCn1c(SCC(=O)Nc2nnc(C)s2)nnc1-c1ccco1	2	-21%	-1%	-4%	-3%
Cc1cccc(CSc2nc(N)c(C#N)c(-c3cccs3)c2C#N)c1	-2	1%[1.84 µM]	-6%[46.1 µM]	0%	13µM*
N/C(=N\OC(=O)c1ccc(Br)cc1)c1cccc([N+](=O)[O-])c1	-1	u	x	8%	1%
O=C(Oc1ccccc1)N1CCCCC1	-1	8%	x	x	x

Bioassay records: PubChem BioAssay, National Center for Advancing Translational Sciences (NCATS)
